According to PubChem BioAssay (Tox21):
Results filed as inconclusive are left out. Active and inactive are the calls of the source. Unless noted, calls come from the whole dose curve.

What was measured:
[1] = Nuclear factor erythroid 2-related factor 2/antioxidant responsive element (Nrf2/ARE) small molecule agonists: luciferase reporter gene qHTS assay in human keratinocytes (AID 1919969); note: nearly all actives have a fitted effect of over 35% in size
[2] = target: KiSS-1 receptor (Homo sapiens) (UniProt Q969F8); assay: Human kisspeptin (KISS1R) small molecule agonists, calcium flux assay in KISS1R-HEK293 cells (AID 1920064; active = well fitted activation curve with a large enough effect in the repeat runs)
How it was run: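 Intracellular calcium mobilization in KISS1R-HEK293 cells was recorded by fluorescence (Ex/Em 480/540) for 3 min following compound addition to cells pre-loaded 1 h with calcium dye.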

[3] = G protein-coupled receptor (GPCR) small molecule agonists, calcium flux assay: HEK293 wild type cell line counter screen (AID 1920065)
How it was run: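 In this agonist-mode screen, ATP is the positive control and DMSO the vehicle. Cells grow 18 h before a 1 h dye incubation at 37 C; signal is taken at Ex/Em 480/540 over 3 min.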

[4] = p53 small molecule agonists, cell-based qHTS assay with human liver microsomes (AID 1963577);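 note: p53 response element beta-lactamase reporter cells with liver microsomes plus NADPH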
How it was run: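 16 h, 37 C exposure of p53RE-bla cells to compounds with human liver microsomes and NADPH (0.5 mg/mL final each); detection via LiveBLAzer mixture, 2 h dark at room temperature.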

[5] = p53 small molecule agonists, cell-based qHTS assay with human liver microsomes: qHTS cell viability counter screen (AID 1963579); note: nearly all actives have a fitted effect of over 45% in size
How it was run: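 In this multiplexed counter screen, the reporter plates were subsequently treated with CellTiter-Glo so that cell viability, reflected by luminescence, could be recorded for p53RE-bla cells dosed 16 h with compounds under microsomal activation (HLM and NADPH).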

[6] = p53 small molecule agonists, cell-based qHTS assay with rat liver microsomes: qHTS cell viability counter screen (AID 1963580); note: nearly all actives have a fitted effect of over 45% in size
How it was run: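 In HCT-116 cells carrying a p53 response element-bla reporter, compounds were metabolically activated in situ by rat liver microsomes with NADPH over 16 h. Cell ATP content then served as the cytotoxicity measure.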

[7] = p53 small molecule agonists, cell-based qHTS assay: qHTS cell viability counter screen (AID 1963581); note: nearly all actives have a fitted effect of over 45% in size
How it was run: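 Compounds are pinned onto HCT-116 p53RE-bla cells and left 16 h at 37 C. Following the reporter FRET read, ATP is quantified by CellTiter-Glo luminescence after 30 min at room temperature.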

[8] = p53 small molecule agonists, cell-based qHTS assay (AID 1963582; active = well fitted activation curve with a large enough effect in the signal ratio in the repeat runs, not every such curve was filed as active; the % refers to the signal ratio)
How it was run: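 Agonist activity was scored from beta-lactamase FRET fluorescence in p53RE-bla cells treated 16 h at 37 C with compounds in DMSO, substrate incubation being 2 h at room temperature.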

[9] = target: 5-hydroxytryptamine receptor 2A (Homo sapiens) (UniProt P28223); assay: 5-hydroxytryptamine receptor 2A (HTR2A) small molecule antagonists, cell-based qHTS assay (AID 1963586); note: nearly all actives have a fitted effect of over 45% in size
How it was run: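 Antagonist-mode intracellular calcium assay: DOI (4 nM) added after 5 min compound pre-incubation at room temperature to dye-loaded HTR2A-CHO cells. Fluorescence followed for 3 min, sampled every second.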

[10] = target: 5-hydroxytryptamine receptor 2A (Homo sapiens) (UniProt P28223); assay: 5-hydroxytryptamine receptor 2A (HTR2A) small molecule agonists, cell-based qHTS assay (AID 1963587); note: nearly all actives have a fitted effect of over 30% in size
How it was run: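 HTR2A-CHO cells, plated 18 h at 37 C/5% CO2, dye-loaded 1 h at 37 C; compounds in DMSO added by pin tool (agonist mode). Intracellular calcium flux read as kinetic fluorescence on FDSS over 2 min at 1 s intervals.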

[11] = target: Muscarinic acetylcholine receptor M1 (Homo sapiens) (UniProt P11229); assay: Cholinergic receptor muscarinic 1 (CHRM1) small molecule antagonists, cell-based qHTS assay (AID 1963588); note: nearly all actives have a fitted effect of over 40% in size
How it was run: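 CHRM1-CHO calcium-flux assay, antagonist mode. Cells were seeded 18 h, dye-loaded 1 h at 37 C and given compound for 5 min at RT, then acetylcholine was added at 50nM. FDSS fluorescence was read 3 min; 15 concentrations, three runs.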

[12] = target: Muscarinic acetylcholine receptor M1 (Homo sapiens) (UniProt P11229); assay: Cholinergic receptor muscarinic 1 (CHRM1) small molecule agonists, cell-based qHTS assay (AID 1963589); note: nearly all actives have a fitted effect of over 35% in size
How it was run: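 Stable CHRM1-CHO cells (human receptor) were incubated 18 h, dye-loaded for 1 h at 37 C and exposed to test compounds for agonist activity, with calcium-dependent fluorescence followed kinetically.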

[13] = cAMP Responsive Elements (CRE) small molecule agonists, cell-based qHTS assay (AID 1963590)
How it was run: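 FRET-based beta-lactamase readout (LiveBLAzer B/G, 2 h RT) quantified CRE activation in HEK 293T CRE-bla cells after 3 h treatment with DMSO-dissolved compounds.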

[14] = cAMP Responsive Elements (CRE) small molecule antagonists, cell-based qHTS assay (AID 1963591; active = well fitted inhibition curve with a large enough effect in the signal ratio in the repeat runs, not every such curve was filed as active; the % refers to the signal ratio)
How it was run: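 qHTS in CRE-bla HEK 293T cells: compound in DMSO, then 0.25 uM NKH477 (final), 3 h at 37 °C/5% CO2; beta-lactamase FRET read-out after 2 h substrate incubation.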

[15] = target: Beta-2 adrenergic receptor (Homo sapiens) (UniProt P07550); assay: Adrenergic beta2 receptor (ADRB2) small molecule antagonists, cell-based qHTS assay (AID 1963592); note: series mostly up to about 92 µM; nearly all actives have a fitted effect of over 50% in size
How it was run: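 Cells (CHO, stable ADRB2 overexpression) incubated 18-20hr at 37C; compounds added from DMSO; agonist mix (1nM isoproterenol, 100uM IBMX, 25uM Ro-20-1724) added; 0.5hr RT; d2-cAMP and anti-cAMP-cryptate added; 1hr RT; 665/615 nm read.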

[16] = target: Beta-2 adrenergic receptor (Homo sapiens) (UniProt P07550); assay: Adrenergic beta2 receptor (ADRB2) small molecule agonists, cell-based qHTS assay (AID 1963593);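 note: CHO cells stably overexpressing human ADRB2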
How it was run: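 CHO cells stably over-expressing ADRB2 were plated overnight at 37C, then dosed with compounds plus a stimulation mix containing 100uM IBMX and 25uM Ro-20-1724 for 0.5hr at room temperature. cAMP was measured by HTRF competition, 1hr.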

[17] = target: D(2) dopamine receptor (Homo sapiens) (UniProt P14416); assay: Dopamine D2 receptor (DRD2) small molecule agonists, cell-based qHTS assay (AID 1963594); note: nearly all actives have a fitted effect of over 35% in size
How it was run: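 HEK293 cells stably expressing DRD2 were cultured 24 h at 37 C, then given Ro20-1724 (0.1 mM final) and compounds for 10 min at room temperature. NKH477 (200nM) was then added for 30 min. cAMP was read by HTRF.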

[18] = target: D(2) dopamine receptor (Homo sapiens) (UniProt P14416); assay: Dopamine D2 receptor (DRD2) small molecule antagonists, cell-based qHTS assay (AID 1963595; active = well fitted inhibition curve with a large enough effect in the signal ratio in the repeat runs, with a control signal flat; the % refers to the signal ratio)
How it was run: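 In this cell-based antagonist screen, compounds act for 10 min at room temperature before a 30 min challenge with 12 nM quinpirole and 200 nM NKH477. cAMP is quantified by HTRF competition in DRD2-HEK293 cells containing 0.1 mM Ro20-1724.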

[19] = target: Gonadotropin-releasing hormone receptor (Homo sapiens) (UniProt P30968); assay: Human gonadotropin-releasing hormone receptor (GnRHR) small molecule agonists, calcium flux assay in GnRHR-HEK293 cells (AID 1920063); note: nearly all actives have a fitted effect of over 35% in size
How it was run: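 Tox21-format agonist screen using human GnRHR-expressing HEK293 cells and a fluorescent calcium dye; kinetic 3-min fluorescence reading after compound addition, 15-point concentration series run in triplicate.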

[20] = p53 small molecule agonists, cell-based qHTS assay with rat liver microsomes (AID 1963578)
How it was run: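 With rat liver microsomes and NADPH present (0.5 mg/mL final each), p53RE-bla cells are treated with compound for 16 h at 37 C. LiveBLAzer detection mixture is then applied for 2 h at room temperature in the dark.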

Measured: Potency

Sequence of D(2) dopamine receptor (Homo sapiens) (P14416 whole entry, looked up): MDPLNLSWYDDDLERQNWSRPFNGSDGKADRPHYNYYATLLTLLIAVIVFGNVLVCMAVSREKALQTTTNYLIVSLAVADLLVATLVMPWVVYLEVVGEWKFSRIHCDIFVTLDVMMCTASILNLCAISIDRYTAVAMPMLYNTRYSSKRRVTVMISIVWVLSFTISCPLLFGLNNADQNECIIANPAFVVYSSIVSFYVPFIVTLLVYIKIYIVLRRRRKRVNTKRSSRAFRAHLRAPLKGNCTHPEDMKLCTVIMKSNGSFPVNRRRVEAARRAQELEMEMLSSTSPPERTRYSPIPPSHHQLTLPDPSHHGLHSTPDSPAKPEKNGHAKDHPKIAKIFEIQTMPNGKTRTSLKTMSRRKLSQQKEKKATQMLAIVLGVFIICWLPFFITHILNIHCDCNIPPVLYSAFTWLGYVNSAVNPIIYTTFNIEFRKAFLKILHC
Sequence of Muscarinic acetylcholine receptor M1 (Homo sapiens) (P11229 whole entry, looked up): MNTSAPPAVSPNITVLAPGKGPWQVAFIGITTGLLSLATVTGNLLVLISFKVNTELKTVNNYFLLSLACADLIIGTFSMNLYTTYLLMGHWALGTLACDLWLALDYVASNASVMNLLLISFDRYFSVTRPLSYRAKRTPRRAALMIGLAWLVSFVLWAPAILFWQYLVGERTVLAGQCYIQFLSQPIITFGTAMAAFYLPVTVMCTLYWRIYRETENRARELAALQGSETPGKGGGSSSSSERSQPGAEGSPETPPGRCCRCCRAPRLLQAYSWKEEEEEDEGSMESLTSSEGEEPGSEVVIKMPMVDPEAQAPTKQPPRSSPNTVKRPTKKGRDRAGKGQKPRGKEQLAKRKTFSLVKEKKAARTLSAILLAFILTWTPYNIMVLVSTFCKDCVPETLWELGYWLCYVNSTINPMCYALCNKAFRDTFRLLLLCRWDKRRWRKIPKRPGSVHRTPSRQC
Sequence of Gonadotropin-releasing hormone receptor (Homo sapiens) (P30968 whole entry, looked up): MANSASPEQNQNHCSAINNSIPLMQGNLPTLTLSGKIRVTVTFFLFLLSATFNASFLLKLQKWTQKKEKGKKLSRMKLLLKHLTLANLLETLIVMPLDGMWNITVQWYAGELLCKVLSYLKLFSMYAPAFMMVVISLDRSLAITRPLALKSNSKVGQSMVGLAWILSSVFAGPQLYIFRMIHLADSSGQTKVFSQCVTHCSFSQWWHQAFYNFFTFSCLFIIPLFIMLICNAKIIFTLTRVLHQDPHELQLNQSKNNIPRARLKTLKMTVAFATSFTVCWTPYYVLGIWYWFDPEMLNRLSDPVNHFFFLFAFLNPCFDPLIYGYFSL
Sequence of KiSS-1 receptor (Homo sapiens) (Q969F8 whole entry, looked up): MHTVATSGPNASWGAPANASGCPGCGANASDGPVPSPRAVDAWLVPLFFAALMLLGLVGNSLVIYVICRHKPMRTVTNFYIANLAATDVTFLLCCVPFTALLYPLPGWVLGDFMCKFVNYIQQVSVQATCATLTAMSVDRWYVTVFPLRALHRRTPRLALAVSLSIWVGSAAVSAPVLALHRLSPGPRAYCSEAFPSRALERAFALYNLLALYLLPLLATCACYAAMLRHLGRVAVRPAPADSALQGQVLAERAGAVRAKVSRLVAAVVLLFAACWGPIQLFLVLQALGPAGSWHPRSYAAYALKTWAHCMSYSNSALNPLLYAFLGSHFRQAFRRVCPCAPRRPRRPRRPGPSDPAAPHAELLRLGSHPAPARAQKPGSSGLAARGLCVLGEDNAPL
Sequence of Beta-2 adrenergic receptor (Homo sapiens) (P07550 whole entry, looked up): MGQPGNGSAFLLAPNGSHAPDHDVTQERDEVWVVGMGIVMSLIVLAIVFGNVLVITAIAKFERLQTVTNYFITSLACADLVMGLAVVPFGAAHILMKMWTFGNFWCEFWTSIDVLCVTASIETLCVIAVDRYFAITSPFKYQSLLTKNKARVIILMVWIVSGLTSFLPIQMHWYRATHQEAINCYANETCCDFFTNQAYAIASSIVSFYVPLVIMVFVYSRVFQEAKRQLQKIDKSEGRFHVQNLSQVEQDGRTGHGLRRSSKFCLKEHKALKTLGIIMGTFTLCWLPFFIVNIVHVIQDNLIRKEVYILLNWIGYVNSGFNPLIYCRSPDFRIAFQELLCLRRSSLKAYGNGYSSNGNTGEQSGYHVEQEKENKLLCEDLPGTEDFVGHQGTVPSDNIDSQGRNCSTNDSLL
Sequence of 5-hydroxytryptamine receptor 2A (Homo sapiens) (P28223 whole entry, looked up): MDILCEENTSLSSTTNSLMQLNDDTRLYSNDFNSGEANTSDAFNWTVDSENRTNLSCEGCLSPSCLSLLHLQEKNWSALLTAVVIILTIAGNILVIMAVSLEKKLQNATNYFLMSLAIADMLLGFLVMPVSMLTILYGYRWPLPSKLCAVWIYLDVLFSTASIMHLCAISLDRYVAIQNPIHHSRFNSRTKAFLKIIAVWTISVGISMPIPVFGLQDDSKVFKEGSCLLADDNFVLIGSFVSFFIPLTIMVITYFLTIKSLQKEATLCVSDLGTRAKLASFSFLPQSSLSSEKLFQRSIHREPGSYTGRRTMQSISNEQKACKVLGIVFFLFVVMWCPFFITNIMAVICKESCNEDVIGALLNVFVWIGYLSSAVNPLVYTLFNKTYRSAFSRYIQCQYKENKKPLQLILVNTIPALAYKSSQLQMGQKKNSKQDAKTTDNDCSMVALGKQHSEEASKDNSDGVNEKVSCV

OCCCc1ccccc1
not listed: [19] | [20]
inactive: all other assays above

Cc1[nH]c(=O)c(C#N)cc1-c1ccncc1
inactive: [1] | [19] | [3] | [4] | [20] | [5] | [6] | [13] | [14] | [17] | [18]

F[B-](F)(F)F
not listed: [4] | [8] | [20]
inactive: all other assays above

CCCc1c(OCCCCc2nn[nH]n2)ccc(C(C)=O)c1O
not listed: [3] | [8] | [13] | [14] | [16]
inactive: all other assays above

COC(=O)c1ccc(C)cc1
not listed: [2] | [6] | [13] | [16]
inactive: all other assays above

C=CC(C)(CCC=C(C)C)OC(C)=O (stereo unspecified)
not listed: [3] | [6]
inactive: all other assays above

CCOc1ccc(NC(=O)CC(C)O)cc1 (stereo unspecified)
not listed: [3] | [19]
inactive: all other assays above

CC(C)=CCO
not listed: [19]
inactive: all other assays above

CC(=O)Nc1ccccc1
not listed: [4] | [8] | [20]
inactive: all other assays above

CCCCC(C=O)CC (stereo unspecified)
not listed: [4] | [8] | [20]
inactive: all other assays above
